PGE2 EP2 inh: inhibitors of human EP2 prostaglandin E2 receptor. P43116. C6 glioma cells expressing human EP2, cAMP TR-FRET; cells stimulated with saturating PGE2. inhibition, % at 25 µM. 0.52% of 260,000 active. AID 1422;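 active means percent inhibition above 40 after rounding to a whole number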;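 further: rat C6 glioma host cells with rolipram phosphodiesterase inhibitor present; the protocol text gives 20 µM as final concentration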
Target sequence (P43116 whole entry, looked up): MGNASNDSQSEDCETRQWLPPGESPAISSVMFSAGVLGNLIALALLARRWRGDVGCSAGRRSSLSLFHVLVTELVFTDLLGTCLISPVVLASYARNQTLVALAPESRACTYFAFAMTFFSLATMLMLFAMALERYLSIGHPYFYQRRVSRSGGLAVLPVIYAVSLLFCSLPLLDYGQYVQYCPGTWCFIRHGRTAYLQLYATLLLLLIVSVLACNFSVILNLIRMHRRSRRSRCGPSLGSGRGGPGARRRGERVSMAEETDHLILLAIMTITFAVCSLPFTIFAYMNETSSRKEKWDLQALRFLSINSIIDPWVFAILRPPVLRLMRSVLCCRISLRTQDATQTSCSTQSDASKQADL
CHT allo act: allosteric activators of human choline transporter CHT | Q9GZV3 | CHT-expressing cells, membrane potential dye, choline EC20; active compounds read high; LV-AA mutant CHT in HEK293 cells | B-score at 10 µM | 0.49% of 310,000 active;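 active means initial fluorescence not abnormally high and integrated response B-score, plate-corrected, over 3 SD above library mean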
EP2 mod: modulates human prostaglandin E2 receptor EP2 signaling; EP2-expressing cells, cAMP HTRF FRET, PGE2 co-stimulation; 0.83% of 260,000 active; induction, % at 25 µM; P43116; AID 940;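 active means compounds whose cAMP rise, as percent of the full-agonist control response, exceeds 60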;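 further: rat C6 glioma line stably carrying human EP2 under a CMV promoter; the protocol text gives 20 µM as final concentration; 100% = response of wells given 1 µM PGE2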
CHT block: inhibits the human high affinity choline transporter | 0.86% of 310,000 active | Q9GZV3 | CHT-expressing cells, membrane potential dye, choline response; active compounds read low | B-score at 10 µM;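 active means B-score over 3 SD under the library average, and starting fluorescence ratio not unusually high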;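 further: choline stimulus applied at its EC90 after an EC20 pre-addition; B-score computed on integrated fluorescence ratio after choline addition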
EP2 cAMP induct: EP2 receptor cAMP induction, counter-screens negative. shares compounds with EP2 mod. C6 glioma EP2 cells, cAMP HTRF induction; plus low (about EC15) PGE2 agonist. calls only at 20 µM (by protocol). 47% of 1,300 active. AID 1080;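 active means cAMP induction above 50% in the main assay while under 30% in all four parallel counter assays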;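 further: rat C6 glioma cells stably expressing human EP2 receptor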
An asterisk follows results filed as active; i = inactive; . = no result given; + = active, no number; ! = not active in a repeat. Most compounds without a hit are left out; they make up all but 2% or so of the library.

SMILES	PGE2 EP2 inh	CHT allo act	EP2 mod	CHT block	EP2 cAMP induct
CCN(CC(=O)Nc1ccc2c(c1)OCO2)Cc1nc2ccccc2c(=O)[nH]1	2	i	-7	i	.
COc1ccc(Cn2nnnc2CN(Cc2ccco2)Cc2cc3cc(C)cc(C)c3[nH]c2=O)cc1	10	.	-18	.	.
COc1ccc(-c2ccc(=O)n(CC3CCN(C(=O)C4CCCC4)CC3)n2)cc1OC	.	.	24	.	.
COc1ccc(OC)c(-c2cnc(OC(C)(C)C)nc2OC(C)(C)C)c1	8	i	70*	i	i
CCCCCCn1c(COc2ccccc2F)nnc1SCC(=O)N1c2ccccc2NC(=O)C1(C)C	11	i	64*	i	i
CCn1nnc(NC(=O)c2ccc(OC)cc2)n1	7	.	3	.	.
CC(C)(C)n1nnnc1CN(Cc1cc2cc3c(cc2[nH]c1=O)OCCO3)C1CCCCC1	9	.	18	.	.
Cc1ccc(-c2csc3ncnc(N4CCc5ccccc5C4)c23)cc1	4	i	70*	i	i
CCCCN(C)CCCNC(=O)c1cn(CC)c2ccc(S(=O)(=O)N3CCc4ccccc4C3)cc2c1=O	2	i	-43	i	.
N#CC1=C(N)SC(N)=C(C#N)C1c1ccoc1	34	i	68*	i	i
Cc1sc2nc(C(C)C)nc(SCC(=O)NC3CCCCC3)c2c1C	10	.	24	.	.
CCOC(=O)C1=C(N)N2C(=O)C(C)SC2=C(C(=O)OC)C1c1ccccc1OC (stereo unspecified)	7	i	88*	i	+
Cn1c2c(c(=O)n(C)c1=O)CN(CCCN1CCOCC1)CN2	6	i	-4	i	.
Cc1sc2nc(C(C)C)n(C3CCN(C(=O)c4ccncc4)CC3)c(=O)c2c1C	3	.	26	.	.
COc1ccc(OC)c(C(=O)c2coc3ccc(OCC(=O)O)cc23)c1	14	i	65*	i	i
COC(=O)C1=NN(c2ccc(OC)cc2)C2C(=O)N(c3ccccc3OC)C(=O)C12 (stereo unspecified)	7	i	10	i	.
Cc1cc(NCCCO)n2c(nc3ccccc32)c1C#N	7	i	-6	i	.
O=C(CSc1nc2cc(Cl)ccc2s1)N1CCCc2ccccc21	4	i	68*	i	+
CCOC(=O)c1ccccc1NC(=O)COc1ccccc1	8	i	79*	i	i
CCOCCn1c(N2CCOCC2)nc2c1c(=O)n(C)c(=O)n2C	6	.	16	.	.
CCCc1cc(C(=O)OC)c(NC(=O)CCCC(=O)O)s1	2	i	1	i	.
CCOC(=O)c1sc(NC(=O)C(CC)OC(=O)C(CC(C)C)NC(=O)c2ccccc2)nc1C (stereo unspecified)	18	i	67*	i	i
COc1ccc2nc(SCC(=O)NC3CCCCC3C)c(C#N)cc2c1 (stereo unspecified)	12	.	-32	.	.
CN1C(=O)/C(=C/c2ccccc2OCc2cccc(F)c2)N(C)C1=S	11	i	70*	i	+
CCOC(=O)c1c(C=O)c(C)n(Cc2ccc(C)cc2)c1C	8	i	86*	i	i
SMILES	PGE2 EP2 inh	CHT allo act	EP2 mod	CHT block	EP2 cAMP induct
CCOc1ccccc1COC(=O)c1cccc(-n2cnnn2)c1	6	i	71*	i	i
C=CCn1c(COc2ccc(OC)cc2)n[nH]c1=S	10	.	-34	.	.
CC(=O)Nc1ccc(NC2OC(=O)c3ccccc32)cc1 (stereo unspecified)	16	.	-7	.	.
COc1ccc(C(=O)COC(=O)C(CCSC)NS(=O)(=O)c2ccc(Cl)cc2)cc1 (stereo unspecified)	9	i	70*	i	i
CC(=O)NC1CC2CCCC(C1)N2C(=O)Nc1cccc(F)c1 (stereo unspecified)	10	.	-11	.	.
COc1ccccc1CC(=O)N1CCC(O)(c2ccccn2)CC1	.	.	24	.	.
CC(C)CCn1c(N2CCN(c3cccc(Cl)c3)CC2)nc2c1c(=O)[nH]c(=O)n2C	8	i	65*	i	i
CCCCOc1ccccc1Cn1c(=O)oc2ccccc21	8	i	62*	i	+
O=C(COc1ccc(S(=O)(=O)N2CCCC2)cc1)Nc1ccc(Cl)cc1Cl	-1	.	-33	.	.
Cc1ccc(N/C(C(Cl)=C(Cl)Cl)=C(/Cl)[N+](=O)[O-])c(C)c1	10	.	73*	.	+
O=C(CSc1n[nH]c(-c2ccncc2)n1)Nc1cccc(Cl)c1Cl	6	.	-43	.	.
NC(=O)CCCn1c(C(=O)c2ccc(Cl)cc2)c2ccc([N+](=O)[O-])cc2[n+]1[O-]	.	i	.	i	.
O=C1C2C3c4ccccc4C(c4ccccc43)[C@@H]2c2nc3ccccc3n21 (stereo partly specified)	11	i	75*	i	+
O=S(=O)(c1ccccc1)c1nc(-c2ccco2)oc1N1CCCCCC1	15	i	68*	i	i
C=C(C)Cn1c(C)cc(C)c(S(=O)(=O)c2ccc(C)cc2)c1=O	6	i	87*	i	+
Cc1ccc(C)n1-c1sc2c(c1C#N)CCCC2	15	i	63*	i	+
Cc1ccc(-c2nn(-c3ccccc3)cc2/C=N/n2c(-c3cccs3)n[nH]c2=S)cc1	6	i	60	i	.
CC(=O)CSc1nc(-c2cccs2)c(C#N)c(=O)[nH]1	16	.	68*	.	i
CCOC(=O)C1=C(N)Oc2cc(C)oc(=O)c2C1c1ccccc1Cl (stereo unspecified)	14	.	26	.	.
O=C(CN1CCCCCCC1)Nc1ccc(Cl)cc1Cl	5	i	66*	i	i
CCCCc1nc2sc3c(SCC(=O)NCc4ccco4)ncnc3c2c2c1CCC2	10	i	68*	i	i
CCOC(=O)C1=NN(c2cccc(C)c2)C2(S1)SC(C(C)=O)=C(C)N2c1ccccc1 (stereo unspecified)	2	i	78*	i	+
CC(c1cccs1)N(Cc1ccco1)C(=O)Nc1ccc(Cl)c(Cl)c1 (stereo unspecified)	8	i	24	i	.
CCOC(=O)c1c(NC(=O)COC(=O)c2ccncc2)sc(C)c1C	4	i	21	i	.
NC(=O)C1CC(=O)N(c2ccc(OCC(=O)Nc3cccc(Cl)c3)cc2)C1 (stereo unspecified)	10	.	3	.	.
SMILES	PGE2 EP2 inh	CHT allo act	EP2 mod	CHT block	EP2 cAMP induct
Cc1ccc(C)c(NC(=S)N(Cc2ccco2)C(C)c2cccs2)c1 (stereo unspecified)	5	i	68*	i	i
COc1ccc(Nc2nc(N3CCN(C)CC3)nc3ccccc23)c(OC)c1	2	i	-14	i	.
O=C(CSc1nnc(CNc2ccc(F)cc2)o1)N1CCCCC1	20	.	-29	.	.
O=C(CN1CCC(n2cnc3cccnc32)CC1)Nc1ccc(N2CCOCC2)cc1	7	.	-31	.	.
Cc1ccc2nc(N3C(=O)C(O)=C(C(=O)c4ccco4)C3c3ccc(C)o3)sc2c1 (stereo unspecified)	.	i	.	i	.
O=C(Nc1ccc2nc(-c3ccc4nc[nH]c4c3)[nH]c2c1)c1ccco1	14	.	-70	.	.
O=C(c1ccc(CS(=O)c2ccccc2Cl)o1)N1CCOCC1 (stereo unspecified)	.	i	.	i	.
